Compound activity: PubChem BioAssay, several laboratories
Rows were chosen to be rich in hits. Some 2.4% of all compounds tested hit in one or more screens of this group.
ANO1 activ: mouse TMEM16A channel activation, primary screen; B-score at 10 µM; HEK293 TMEM16A/YFP-H148Q/I152L, iodide quench fluorescence; active compounds read low; Q8BHY3; 0.3% of 340,000 active; AID 623877;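 active means fluorescence-ratio B-score plate-corrected deviation score at least 3 library SD below zero, with starting fluorescence score within 5 deviations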;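 further: channel opened by trigger with iodide after compound preincubation; score built on the fluorescence ratio of max minus min over baseline; more negative score means more quench and so TMEM16A activation or potentiation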
TMEM16A inh: inhibitors of mouse TMEM16A calcium-activated chloride channel; Q8BHY3; HEK293 TMEM16A/YFP iodide influx fluorescence, ionomycin; normalized B-score (activity score, 25-100; higher = stronger inhibition) at 10 µM; 1.2% of 310,000 active;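 active means ratio plate-corrected score three or more library SD toward inhibition, starting fluorescence score within five deviations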;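 further: score derived from kinetic fluorescence span divided by baseline fluorescence per well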
HTR2A ag: agonists of mouse serotonin 5-HT2A receptor (HTR2A); P35363; CHO-K1 mHTR2A beta-arrestin complementation, luminescence; percent of 30 µM serotonin response; activation, % at 7.6 µM; 0.66% of 360,000 active; AID 624169;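 active means activation above a run cutoff, the mean activation of all tested compounds plus 3 SD, cut at about 14% in these data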;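 further: 0% = plate median of compound wells and 100% = 30 µM serotonin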
TLR4 MyD88 comp: blocks binding of human TLR4 to MyD88; O00206+Q99836; HeLa CL3-4 TLR4/MyD88 BLA complementation, FRET ratio; inhibition, % at 8.4 µM; 0.18% of 200,000 active; in the data active means inhibition above about 25%;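 further: 0% = vehicle and 100% = reference inhibitor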
Target sequence (O00206 whole entry, looked up): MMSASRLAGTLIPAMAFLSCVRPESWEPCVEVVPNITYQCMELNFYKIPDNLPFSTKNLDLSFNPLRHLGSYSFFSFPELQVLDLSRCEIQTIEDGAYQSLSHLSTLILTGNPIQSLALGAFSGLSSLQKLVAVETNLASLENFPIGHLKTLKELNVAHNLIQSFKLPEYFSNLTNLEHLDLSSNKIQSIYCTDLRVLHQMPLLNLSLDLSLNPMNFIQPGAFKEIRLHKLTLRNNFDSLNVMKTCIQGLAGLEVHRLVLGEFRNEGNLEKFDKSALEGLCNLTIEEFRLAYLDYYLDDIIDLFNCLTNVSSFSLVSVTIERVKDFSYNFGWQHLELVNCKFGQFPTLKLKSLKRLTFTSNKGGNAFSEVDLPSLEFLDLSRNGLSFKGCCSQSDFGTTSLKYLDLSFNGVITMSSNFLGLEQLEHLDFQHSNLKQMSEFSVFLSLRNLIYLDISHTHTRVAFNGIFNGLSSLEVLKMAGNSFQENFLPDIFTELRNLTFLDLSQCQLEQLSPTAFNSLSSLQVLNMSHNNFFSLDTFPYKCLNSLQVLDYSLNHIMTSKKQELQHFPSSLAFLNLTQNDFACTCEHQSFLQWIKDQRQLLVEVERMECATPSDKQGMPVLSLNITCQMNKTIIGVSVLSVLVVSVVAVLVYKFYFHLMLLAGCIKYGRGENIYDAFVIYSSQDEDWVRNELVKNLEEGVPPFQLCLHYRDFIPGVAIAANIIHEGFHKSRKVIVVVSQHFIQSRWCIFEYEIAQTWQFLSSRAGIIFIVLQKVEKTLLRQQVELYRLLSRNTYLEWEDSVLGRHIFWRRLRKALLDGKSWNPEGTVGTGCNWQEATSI
Target sequence (Q99836 whole entry, looked up): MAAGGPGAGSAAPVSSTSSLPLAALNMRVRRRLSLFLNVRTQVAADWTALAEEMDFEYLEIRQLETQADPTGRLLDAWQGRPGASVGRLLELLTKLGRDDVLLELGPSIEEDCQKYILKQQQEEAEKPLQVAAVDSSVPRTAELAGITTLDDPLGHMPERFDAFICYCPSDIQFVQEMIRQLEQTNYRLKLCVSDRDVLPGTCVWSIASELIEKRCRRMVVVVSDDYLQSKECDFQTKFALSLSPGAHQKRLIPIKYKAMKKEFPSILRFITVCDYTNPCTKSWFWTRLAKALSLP
NOD2-RIPK2 inh: NOD2-RIPK2 protein interaction inhibition; 0.38% of 360,000 active; O43353; inhibition, % at 4.98 µM; CHO BLA complementation NOD2-RIPK2, CCF4 ratio; in the data active means inhibition above about 21%;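 further: 0% = vehicle only and 100% = reference blocker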
TLR9-MyD88 inh: inhibitors of human TLR9-MyD88 binding; Q9NR96+Q99836; CHO BLA complementation TLR9-MyD88, CCF4 FRET ratio; inhibition, % at 4.98 µM; 0.21% of 340,000 active; AID 504734;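 active means inhibition above the mean over all tested compounds plus 3 SD, cut at about 21% in these data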;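 further: 0% = DMSO only wells and 100% = clavulanate BLA inhibitor control wells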
* marks the source's active call; other numbers are inactive results; i = inactive; / = no result given; ! = a repeat was not active.

SMILES | ANO1 activ | TMEM16A inh | HTR2A ag | TLR4 MyD88 comp | NOD2-RIPK2 inh | TLR9-MyD88 inh
Cc1cc(C)cc(NC(=O)/C=C/c2ccc([N+](=O)[O-])s2)c1 | i | i | -1 | 2 | 9 | -1
C#CCOCCOCCOCCNc1nc(N2CCN(C(=O)CCCCCCCCCCNC(=O)[C@H](CCCCN)n3cc(C)nn3)CC2)nc(N2CCN(C(=O)CCCCCCCCCCNC(=O)[C@@H]([C@H](C)CC)n3cc(CCCCCN)nn3)CC2)n1 | -18* | 25* | -1 | / | 50* | 23*
CCc1oc2ccccc2c1C(=O)c1cc(Br)c(O)c(Br)c1 | i | 100* | 2 | -6 | 7 | 2
CC(C)(C)c1cc(NC(=O)c2cccs2)no1 | i | i | 0 | / | -6 | 1
C[N+](C)(C)CCOC(N)=O | -5.7* | i | 2 | / | -3 | 9
COc1cccc(-c2cnc(C(O)c3cc(C)c(OC)c(C)c3)[nH]2)c1 (configuration not stated) | / | / | -4 | / | -9 | /
Cc1cc(C(=O)OCC(=O)Nc2ccccc2C)c(C)o1 | i | / | 10 | / | -15 | -13
Cc1ccc(C(=O)CSc2nnc(C3CC3)n2C2CC2)s1 | i | / | 3 | / | -3 | -4
CCOC(=O)Cc1ccc(NC(=O)c2ccccc2Br)cc1 | i | i | 4 | -4 | -3 | 5
CCOC(=O)c1sc(NC(=O)c2ccc(Cl)s2)cc1C | -15* | i | -3 | -6 | -5 | 3
Cc1cc(C)cc(NC(=O)C2CCN(c3nccs3)CC2)c1 | -14* | i | 1 | -4 | -2 | 5
CC(C)Cn1c(N)c(C(=O)COC(=O)C2CC(=O)N(Cc3ccccc3Cl)C2)c(=O)n(C)c1=O (configuration not stated) | -4.6* | i | 1 | -4 | -16 | -1
CC(C)C[C@@H]1O[C@H](CCc2ccccc2)Cc2[nH][nH]c(=O)c21 | / | / | -3 | / | -5 | /
CC(=O)Nc1cccc(-c2csc(Nc3cc(C)ccn3)n2)c1 | i | 25* | 1 | 5 | -5 | 4
Cc1cccc(NC(=O)COc2cccc3c2CCN(Cc2ccccc2)C3=O)c1C | -6.5* | i | -3 | 2 | -6 | 4
NNS(=O)(=O)c1ccc(N2CCCC2=O)c([N+](=O)[O-])c1 | i | i | 7 | 2 | -7 | 7
CCN(CC(=O)NC(C)(C)C)C(=O)c1ccccc1SCC(=O)NC1CCCCCCC1 | i | i | 6 | / | 1 | 4
Cc1ccc(S(=O)(=O)N2CCC(=O)N([C@H](COCc3cccc(Cl)c3)Cc3ccccc3)CC2)cc1 | / | / | -1 | / | -7 | /
CCN(CC)C(=O)C1=C(C)N(CCCOC)C(=O)C(CC(=O)NCc2ccco2)C1 (configuration not stated) | / | / | 4 | / | -20 | -9
CCOc1ccc2c(C)cc(=O)oc2c1OCC | i | i | -2 | -1 | -7 | 12
CCNC(=O)C(=O)Nc1cc2c3c(c1)CCC(=O)N3CCC2 | i | i | -1 | / | -3 | 4
Cc1ccc(C)c(C2=NNC(=NCc3ccccc3)SC2)c1 | i | / | -5 | 5 | -16 | 7
N/C(=N\OC(=O)COc1ccc2ccccc2c1Br)c1cccnc1 | / | 25* | / | -2 | / | /
COc1c2n(C)ccc3c-2n(c(=O)c1=O)c1ccccc31 | i | i | -3 | / | -5 | 3
CCN(CC)CCNC(=O)c1ccc(NC(=O)c2cn(-c3ccccc3)nc2-c2cccs2)cc1 | i | 25* | -8 | -9 | -11 | -2
SMILES | ANO1 activ | TMEM16A inh | HTR2A ag | TLR4 MyD88 comp | NOD2-RIPK2 inh | TLR9-MyD88 inh
O=C(NCCC1=CCCCC1)c1ccc(Cl)c(S(=O)(=O)N2CCCCC2)c1 | i | 25* | -6 | / | -14 | -4
Cc1ccc(C(c2sc3nc(C)nn3c2O)N2CCN(CCO)CC2)cc1 (configuration not stated) | i | i | -9 | / | -7 | -7
Cc1[nH]n(-c2ccccc2)c(=O)c1/C=N/NC(=O)c1cccc(F)c1 | i | i | -7 | / | -5 | -12
CC(C)(Sc1ccc(CCN(CCCCC2CCCCC2)C(=O)NC2CCCCC2)cc1)C(=O)O | i | 100* | 0 | / | 2 | -3
Nc1ncc(Br)cc1S(=O)(=O)Nc1cc(C(F)(F)F)cc(C(F)(F)F)c1 | -5* | 100* | 3 | / | -12 | -9
COC(=O)CNc1cc(S(=O)(=O)N2CCCCC2)ccc1Oc1cccc(C)c1 | i | i | -4 | / | -7 | 2
CCOC(=O)N1CCN(S(=O)(=O)c2ccc(NC(C)=O)cc2)CC1 | i | i | 1 | / | 3 | 1
Cc1[nH]n(-c2ccc(Cl)cc2)c(=O)c1/C=N/c1nnc(-c2ccccc2)s1 | i | 25* | 1 | -6 | -2 | 2
COc1ccc(-c2nc3ccccn3c2NCc2ccc3c(c2)OCO3)cc1 | i | i | -3 | 3 | 1 | 13
COc1cccc2cc3c(=O)oc4ccccc4c3nc12 | -12* | i | 0 | 7 | -7 | -7
OC(c1ccc2ccccc2c1)c1ncc(-c2ccc(C(F)(F)F)cc2)[nH]1 (configuration not stated) | / | / | -3 | / | 6 | /
Cc1cc(C)cc(-n2ncc3c2CCCC3NC(=O)C2(C(N)=O)CC2)c1 (configuration not stated) | i | i | 12 | / | 10 | -11
CC(c1ccc(F)cc1)n1c(Cn2ncc3ccccc3c2=O)n[nH]c1=S (configuration not stated) | i | i | 1 | -5 | 1 | -1
CC1Oc2cc3oc4c(O)c(O)ccc4c(=O)c3c(O)c2C1(C)C (configuration not stated) | i | 100* | 7 | / | 14 | -1
COc1cccc(N2CCN(c3ncnc4c3[nH]c3ccccc34)CC2C)c1 (configuration not stated) | / | 100* | / | 12 | / | /
CC(=O)c1sc2nc(-c3cccs3)ccc2c1N | i | i | -1 | 5 | -1 | 5
O=Cc1ccc2c(c1)OCCOCCOCCOCCO2 | / | / | -1 | / | -2 | -10
COc1ccc(-c2n(Cc3ccccc3)c3ccccc3[n+]2Cc2ccccc2)cc1 | i | 25* | -5 | 18 | -1 | -4
C=CCSC(=C(C#N)C#N)c1cc2c([nH]1)CCCC2 | i | 100* | 1 | 3 | 12 | 1
O=S(=O)(NCCSCc1ccc(Cl)cc1Cl)c1ccc2c(c1)OCCO2 | i | i | -8 | -6 | -8 | -2
